In the supplement of paper PMC11732987, “Enantioselective OTUD7B fragment discovery through chemoproteomics screening and high-throughput optimisation” (Communications Chemistry, 2025):

Tests used:
Test in all cases: log2 ratio of Biotin-Ahx-Ub-VS probe labelling (fragment/DMSO); higher = less target engagement (more negative = stronger competition), active = hit call of the paper (q ≤ 0.05, log2 ratio ≤ -1)
Settings in all cases: compound concentration: 200 uM; treatment time: 3 h
USP34 = USP34 (UniProt Q70CQ2)
Procedure, shortened: (§1)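 Each value is an average log2 ratio of fragment to vehicle, tested by unpaired t-test. The underlying Spectronaut label-free quantities were global-median-normalised, and only proteins with ≥2 unique peptides were included. Triplicate HEK293T lysate samples (495 µg) were exposed to fragment at 200 µM or vehicle for 3 h, then to Biotin-Ahx-Ub-VS at 0.5 µM final for 1 h, before NeutrAvidin enrichment of labelled DUBs, LysC and trypsin digestion, and diaPASEF LC-MS/MS.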

USP36 = molecular target: T1, USP36 (UniProt Q9P275)
T1 sequence (whole entry): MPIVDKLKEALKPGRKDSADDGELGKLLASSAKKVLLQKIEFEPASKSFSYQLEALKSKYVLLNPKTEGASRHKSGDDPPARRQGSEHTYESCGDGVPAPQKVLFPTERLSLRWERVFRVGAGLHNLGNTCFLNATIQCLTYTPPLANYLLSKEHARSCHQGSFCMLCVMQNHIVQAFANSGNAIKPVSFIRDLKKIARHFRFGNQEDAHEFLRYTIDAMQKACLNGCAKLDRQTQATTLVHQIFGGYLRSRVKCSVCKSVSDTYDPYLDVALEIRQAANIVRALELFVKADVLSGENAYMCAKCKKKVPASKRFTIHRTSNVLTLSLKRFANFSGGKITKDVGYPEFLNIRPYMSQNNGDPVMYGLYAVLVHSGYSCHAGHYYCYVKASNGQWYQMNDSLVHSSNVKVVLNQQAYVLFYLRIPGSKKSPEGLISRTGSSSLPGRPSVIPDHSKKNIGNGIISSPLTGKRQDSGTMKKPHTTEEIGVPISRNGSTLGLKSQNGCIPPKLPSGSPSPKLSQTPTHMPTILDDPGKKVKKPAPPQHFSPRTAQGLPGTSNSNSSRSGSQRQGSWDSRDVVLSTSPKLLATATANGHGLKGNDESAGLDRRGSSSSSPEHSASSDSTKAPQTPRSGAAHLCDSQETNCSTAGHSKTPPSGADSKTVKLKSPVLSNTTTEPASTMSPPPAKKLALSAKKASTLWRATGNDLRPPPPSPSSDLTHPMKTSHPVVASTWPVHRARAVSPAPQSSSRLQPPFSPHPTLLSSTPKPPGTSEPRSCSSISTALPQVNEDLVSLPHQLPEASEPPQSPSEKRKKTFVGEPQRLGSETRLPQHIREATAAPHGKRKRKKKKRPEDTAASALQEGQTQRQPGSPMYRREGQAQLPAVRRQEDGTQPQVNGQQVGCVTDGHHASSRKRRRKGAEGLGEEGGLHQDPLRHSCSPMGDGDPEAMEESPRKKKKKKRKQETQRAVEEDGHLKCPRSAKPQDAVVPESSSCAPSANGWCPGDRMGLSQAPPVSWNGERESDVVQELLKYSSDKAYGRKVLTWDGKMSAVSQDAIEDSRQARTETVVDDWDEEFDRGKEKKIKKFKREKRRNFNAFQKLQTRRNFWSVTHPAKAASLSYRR
Procedure, shortened: as §1

USP38 = molecular target: T2, USP38 (UniProt Q8NB14)
T2 sequence (whole entry): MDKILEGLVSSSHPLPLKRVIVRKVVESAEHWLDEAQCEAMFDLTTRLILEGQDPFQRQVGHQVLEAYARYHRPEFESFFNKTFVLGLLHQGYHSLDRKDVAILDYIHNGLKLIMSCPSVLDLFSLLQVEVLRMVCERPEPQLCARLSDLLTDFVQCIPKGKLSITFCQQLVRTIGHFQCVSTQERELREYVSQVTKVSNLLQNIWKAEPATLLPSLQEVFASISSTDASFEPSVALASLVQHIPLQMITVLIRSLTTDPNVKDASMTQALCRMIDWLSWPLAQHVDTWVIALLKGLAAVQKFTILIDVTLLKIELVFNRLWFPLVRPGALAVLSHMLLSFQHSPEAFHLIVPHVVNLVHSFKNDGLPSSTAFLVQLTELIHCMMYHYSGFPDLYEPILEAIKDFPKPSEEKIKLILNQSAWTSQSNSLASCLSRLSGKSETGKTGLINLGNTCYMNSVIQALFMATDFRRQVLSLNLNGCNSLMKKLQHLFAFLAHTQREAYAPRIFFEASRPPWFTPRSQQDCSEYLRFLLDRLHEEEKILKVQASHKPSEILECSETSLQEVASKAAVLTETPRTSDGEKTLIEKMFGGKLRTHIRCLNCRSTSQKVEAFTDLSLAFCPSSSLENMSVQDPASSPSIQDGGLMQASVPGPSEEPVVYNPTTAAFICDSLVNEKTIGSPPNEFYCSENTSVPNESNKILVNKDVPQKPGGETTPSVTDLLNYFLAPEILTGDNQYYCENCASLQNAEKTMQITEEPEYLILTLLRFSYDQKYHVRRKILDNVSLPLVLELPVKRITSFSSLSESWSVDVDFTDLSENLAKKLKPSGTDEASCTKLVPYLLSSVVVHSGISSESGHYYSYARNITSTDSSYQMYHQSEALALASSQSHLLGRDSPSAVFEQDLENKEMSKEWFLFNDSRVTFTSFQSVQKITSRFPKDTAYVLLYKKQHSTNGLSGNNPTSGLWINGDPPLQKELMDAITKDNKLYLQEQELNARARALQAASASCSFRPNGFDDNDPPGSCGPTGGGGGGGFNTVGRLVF
Procedure, shortened: as §1

USP39 = molecular target: T3, USP39 (UniProt Q53GS9)
T3 sequence (whole entry): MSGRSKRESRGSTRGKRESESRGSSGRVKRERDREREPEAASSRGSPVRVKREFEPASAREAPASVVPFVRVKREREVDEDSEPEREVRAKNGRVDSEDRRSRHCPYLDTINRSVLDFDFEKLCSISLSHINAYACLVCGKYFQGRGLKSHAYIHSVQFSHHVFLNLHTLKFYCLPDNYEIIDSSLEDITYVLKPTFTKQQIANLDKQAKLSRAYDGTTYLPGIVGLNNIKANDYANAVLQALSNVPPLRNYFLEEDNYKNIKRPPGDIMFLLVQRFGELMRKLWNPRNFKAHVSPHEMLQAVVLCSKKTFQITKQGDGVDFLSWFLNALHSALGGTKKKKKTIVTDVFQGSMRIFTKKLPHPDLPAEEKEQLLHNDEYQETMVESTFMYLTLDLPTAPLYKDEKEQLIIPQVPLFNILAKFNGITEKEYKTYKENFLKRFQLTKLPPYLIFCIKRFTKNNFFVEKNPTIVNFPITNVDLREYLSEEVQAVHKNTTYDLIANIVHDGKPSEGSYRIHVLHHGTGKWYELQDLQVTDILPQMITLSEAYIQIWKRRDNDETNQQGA
Procedure, shortened: as §1

USP4 = molecular target: T4, USP4 (UniProt Q13107)
T4 sequence (whole entry): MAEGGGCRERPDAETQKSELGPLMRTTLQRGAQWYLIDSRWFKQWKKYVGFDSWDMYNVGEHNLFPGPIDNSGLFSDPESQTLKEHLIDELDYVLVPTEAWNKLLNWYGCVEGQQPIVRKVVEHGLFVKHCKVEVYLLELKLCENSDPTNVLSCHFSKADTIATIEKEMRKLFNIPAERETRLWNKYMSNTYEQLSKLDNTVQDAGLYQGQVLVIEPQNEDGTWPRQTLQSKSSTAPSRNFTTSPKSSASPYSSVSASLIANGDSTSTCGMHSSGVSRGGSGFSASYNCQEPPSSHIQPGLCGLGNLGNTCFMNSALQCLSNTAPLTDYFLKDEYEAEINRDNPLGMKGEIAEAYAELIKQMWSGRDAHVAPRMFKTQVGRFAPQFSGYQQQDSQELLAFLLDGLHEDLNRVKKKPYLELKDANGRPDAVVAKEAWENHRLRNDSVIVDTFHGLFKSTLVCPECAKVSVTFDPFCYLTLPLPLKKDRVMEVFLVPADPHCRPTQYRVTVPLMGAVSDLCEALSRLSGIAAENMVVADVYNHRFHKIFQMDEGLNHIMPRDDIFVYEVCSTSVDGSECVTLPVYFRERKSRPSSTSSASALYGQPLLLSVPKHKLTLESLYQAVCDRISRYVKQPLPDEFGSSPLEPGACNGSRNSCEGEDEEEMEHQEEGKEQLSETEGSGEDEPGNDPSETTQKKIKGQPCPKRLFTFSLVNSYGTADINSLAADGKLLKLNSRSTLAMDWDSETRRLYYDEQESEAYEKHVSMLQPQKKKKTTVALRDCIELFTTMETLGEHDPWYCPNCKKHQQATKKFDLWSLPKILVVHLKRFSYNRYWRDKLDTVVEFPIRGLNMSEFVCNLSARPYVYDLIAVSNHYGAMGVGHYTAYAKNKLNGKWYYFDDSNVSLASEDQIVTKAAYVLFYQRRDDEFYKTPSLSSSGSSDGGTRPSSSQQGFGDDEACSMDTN
Procedure, shortened: as §1

Measured: log2 ratio of Biotin-Ahx-Ub-VS probe labelling

USP34, sequence (Q70CQ2 whole entry, the tested form may be a part): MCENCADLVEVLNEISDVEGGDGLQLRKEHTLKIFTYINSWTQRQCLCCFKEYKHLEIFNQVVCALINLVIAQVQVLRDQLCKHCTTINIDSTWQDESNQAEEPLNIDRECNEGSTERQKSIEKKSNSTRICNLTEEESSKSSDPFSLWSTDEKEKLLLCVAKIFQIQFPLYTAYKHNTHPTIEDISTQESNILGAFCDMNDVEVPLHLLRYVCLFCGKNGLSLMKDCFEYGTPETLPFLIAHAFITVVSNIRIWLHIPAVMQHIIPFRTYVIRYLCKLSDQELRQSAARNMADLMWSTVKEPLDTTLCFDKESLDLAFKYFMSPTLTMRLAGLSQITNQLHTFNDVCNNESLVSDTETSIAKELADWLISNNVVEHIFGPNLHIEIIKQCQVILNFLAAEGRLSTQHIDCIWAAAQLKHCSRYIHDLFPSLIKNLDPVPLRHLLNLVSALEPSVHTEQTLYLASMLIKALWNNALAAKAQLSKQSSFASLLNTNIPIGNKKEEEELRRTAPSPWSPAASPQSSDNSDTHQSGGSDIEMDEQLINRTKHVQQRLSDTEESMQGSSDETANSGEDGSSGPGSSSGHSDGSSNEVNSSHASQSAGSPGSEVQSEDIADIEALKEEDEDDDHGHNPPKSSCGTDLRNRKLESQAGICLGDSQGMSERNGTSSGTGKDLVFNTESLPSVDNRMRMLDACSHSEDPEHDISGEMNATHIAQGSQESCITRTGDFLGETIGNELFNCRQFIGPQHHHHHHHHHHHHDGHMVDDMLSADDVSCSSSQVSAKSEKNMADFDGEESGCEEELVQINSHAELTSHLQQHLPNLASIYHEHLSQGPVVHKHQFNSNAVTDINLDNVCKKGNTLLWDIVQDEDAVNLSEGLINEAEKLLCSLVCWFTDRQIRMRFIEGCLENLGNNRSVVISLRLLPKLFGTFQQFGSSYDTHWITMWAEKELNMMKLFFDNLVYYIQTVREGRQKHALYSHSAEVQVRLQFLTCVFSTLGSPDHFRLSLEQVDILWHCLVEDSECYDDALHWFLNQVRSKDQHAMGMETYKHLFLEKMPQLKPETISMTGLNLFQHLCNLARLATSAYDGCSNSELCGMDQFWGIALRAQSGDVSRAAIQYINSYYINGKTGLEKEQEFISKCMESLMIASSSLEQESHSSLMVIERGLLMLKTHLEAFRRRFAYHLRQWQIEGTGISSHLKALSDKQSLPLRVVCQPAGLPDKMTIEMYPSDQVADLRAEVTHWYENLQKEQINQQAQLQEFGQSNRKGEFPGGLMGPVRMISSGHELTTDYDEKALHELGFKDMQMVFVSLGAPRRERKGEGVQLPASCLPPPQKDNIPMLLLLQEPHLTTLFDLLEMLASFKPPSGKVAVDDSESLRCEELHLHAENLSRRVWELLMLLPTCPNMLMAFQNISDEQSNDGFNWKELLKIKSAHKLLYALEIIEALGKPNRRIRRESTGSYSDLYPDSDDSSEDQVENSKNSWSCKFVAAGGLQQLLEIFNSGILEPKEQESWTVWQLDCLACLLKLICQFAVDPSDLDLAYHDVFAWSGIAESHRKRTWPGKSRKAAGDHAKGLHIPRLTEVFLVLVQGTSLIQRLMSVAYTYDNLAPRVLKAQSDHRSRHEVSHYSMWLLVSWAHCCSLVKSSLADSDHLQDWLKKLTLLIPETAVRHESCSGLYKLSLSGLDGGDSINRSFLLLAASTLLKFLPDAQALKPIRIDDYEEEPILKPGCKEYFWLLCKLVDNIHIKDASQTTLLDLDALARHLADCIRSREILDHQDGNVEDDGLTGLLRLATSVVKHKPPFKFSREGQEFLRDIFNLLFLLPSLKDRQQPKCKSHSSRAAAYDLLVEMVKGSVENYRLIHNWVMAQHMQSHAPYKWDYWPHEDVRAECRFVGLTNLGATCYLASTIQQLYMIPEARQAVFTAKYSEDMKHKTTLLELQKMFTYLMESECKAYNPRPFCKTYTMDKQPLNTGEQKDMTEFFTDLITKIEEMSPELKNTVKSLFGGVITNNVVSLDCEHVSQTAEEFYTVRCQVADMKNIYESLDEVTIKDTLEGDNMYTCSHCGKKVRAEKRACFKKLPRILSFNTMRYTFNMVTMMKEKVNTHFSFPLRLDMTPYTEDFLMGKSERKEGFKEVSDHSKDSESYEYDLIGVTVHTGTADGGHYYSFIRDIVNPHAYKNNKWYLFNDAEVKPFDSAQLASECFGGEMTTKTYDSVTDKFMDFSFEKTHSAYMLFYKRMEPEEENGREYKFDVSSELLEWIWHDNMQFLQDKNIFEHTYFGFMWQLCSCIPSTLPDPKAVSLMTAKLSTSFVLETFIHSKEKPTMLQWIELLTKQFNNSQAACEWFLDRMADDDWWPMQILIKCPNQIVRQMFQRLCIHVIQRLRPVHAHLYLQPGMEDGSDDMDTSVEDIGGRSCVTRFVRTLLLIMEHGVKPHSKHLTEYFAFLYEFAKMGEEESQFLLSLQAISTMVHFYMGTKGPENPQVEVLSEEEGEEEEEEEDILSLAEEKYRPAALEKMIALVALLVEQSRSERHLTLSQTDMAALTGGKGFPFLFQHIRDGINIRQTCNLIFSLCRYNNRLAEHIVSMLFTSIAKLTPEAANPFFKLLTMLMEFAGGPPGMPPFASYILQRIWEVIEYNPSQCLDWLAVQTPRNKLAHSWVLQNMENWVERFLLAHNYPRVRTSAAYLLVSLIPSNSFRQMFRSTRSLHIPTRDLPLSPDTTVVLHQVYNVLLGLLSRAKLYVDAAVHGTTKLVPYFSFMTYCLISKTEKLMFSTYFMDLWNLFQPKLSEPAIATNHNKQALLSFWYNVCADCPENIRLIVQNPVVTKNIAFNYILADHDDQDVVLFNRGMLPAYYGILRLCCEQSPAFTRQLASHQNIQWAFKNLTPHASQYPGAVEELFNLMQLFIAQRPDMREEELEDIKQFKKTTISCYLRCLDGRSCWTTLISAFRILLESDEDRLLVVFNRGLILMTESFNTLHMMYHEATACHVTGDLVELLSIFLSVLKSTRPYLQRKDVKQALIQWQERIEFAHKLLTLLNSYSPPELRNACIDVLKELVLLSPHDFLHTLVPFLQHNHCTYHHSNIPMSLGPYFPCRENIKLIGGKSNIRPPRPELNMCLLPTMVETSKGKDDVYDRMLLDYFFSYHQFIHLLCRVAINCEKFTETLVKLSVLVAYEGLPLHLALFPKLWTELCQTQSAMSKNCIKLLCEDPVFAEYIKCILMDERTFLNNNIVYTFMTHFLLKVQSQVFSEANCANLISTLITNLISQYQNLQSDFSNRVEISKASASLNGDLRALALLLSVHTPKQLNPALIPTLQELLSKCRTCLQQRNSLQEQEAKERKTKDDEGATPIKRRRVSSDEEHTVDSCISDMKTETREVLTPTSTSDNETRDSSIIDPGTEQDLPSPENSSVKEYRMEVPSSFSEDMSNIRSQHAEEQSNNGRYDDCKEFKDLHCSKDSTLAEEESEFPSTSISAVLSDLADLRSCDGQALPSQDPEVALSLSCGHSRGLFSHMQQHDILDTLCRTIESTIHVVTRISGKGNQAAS

O=C(CCl)N1CCOC2(CCC2)C1
inactive: USP34 0.118 | USP36 0.102 | USP38 0.253 | USP39 0.11 | USP4 -0.266
